37 compounds from PubChem BioAssay (NCATS) can be followed below.

Results filed as inconclusive are left out. Active and inactive are the calls of the source. Unless noted, calls come from the whole dose curve; as a rule, active = well fitted curve in the direction sought with a large enough effect in the repeat runs; inconclusive = weak or mixed curves; inactive = no such curve, though single readings can be large; an effect the other way counts as inactive or inconclusive.

Tested on in the first test: not listed separately
Briefly: Primary qHTS for small molecule stabilizers of the endoplasmic reticulum resident proteome: Secreted ER Calcium Modulated Protein (SERCaMP) assay (AID 1508630; active = well fitted curve in the direction sought with a large enough effect; an effect the other way counts as inactive or inconclusive; note: % is set by controls: 0 for no effect and ±100 for the full control effect). The following applies: SH-SY5Y GLuc-SERCaMP (Gaussia luciferase released on ER calcium loss) secretion, thapsigargin, luminescence; series mostly up to 38.4 µM; activity change, negative = inhibition: at the top concentration. Put shortly: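 GLuc-SERCaMP-expressing SH-SY5Y cells, pretreated 16 h with compound, are challenged with thapsigargin to empty ER calcium stores; after 4 h, coelenterazine is added directly to the medium and luminescence is imaged.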
On the technique in general: Quantitative high-throughput screening tests each substance at several concentrations.
With `O=c1[nH]sc2cc(Cl)ccc12`, the “activity change, negative = inhibition” value was 122% (inactive).
Regarding `CCCCCCCCCCCCCCCCCCN(C)C`, the “activity change, negative = inhibition” value is 1.46% (inactive).
Same read-out and setting: as for `COC(=O)C1=C(C)NC(COC(N)=O)=C(C(=O)OC(C)C)C1c1cccc(Cl)c1Cl` (configuration not stated), the figure is -12.2% (inactive); as for `CC(C)=CCNc1ncnc2c1ncn2[C@@H]1O[C@H](CO)[C@@H](O)[C@H]1O`, 331% (inactive).
Take `CCCCNc1ccc(C(=O)OCCN(CC)CC)cc1`: the “activity change, negative = inhibition” value is 12.4% (inactive).
Same read-out and setting: as for `CC(=O)Nc1ccc(S(=O)(=O)Nc2cc(C)on2)cc1`, the figure is -22% (inactive); as for `Cc1cc(O)c2c(O)c3c(O)cccc3cc2c1`, 2.42% (inactive).
For the compound `CCCCC(=O)OCC(=O)[C@H]1[C@H](C)C[C@H]2[C@@H]3C[C@H](F)C4=CC(=O)C=C[C@]4(C)[C@@]3(F)[C@@H](O)C[C@@]21C`, the “activity change, negative = inhibition” value was 26.5% (inactive).
Still for that read-out and setting: the same measure for `Cc1nc(N)nc(N)c1-c1ccc(Cl)c(Cl)c1`: 12.8% (inactive).
As for `C=CC[N+]1([C@H]2C[C@H]3[C@@H]4CC[C@H]5C[C@H](OC(C)=O)[C@@H](N6CCCCC6)C[C@]5(C)[C@H]4CC[C@]3(C)[C@H]2OC(=O)CC)CCCCC1`, the “activity change, negative = inhibition” value was -13.5% (inactive).
Still for that read-out and setting: as for `O=C(Nc1ccc(S(=O)(=O)N2CCOCC2)cc1)c1cc(Cl)ccc1NS(=O)(=O)c1ccc(Cl)s1`, the figure is -15.2% (inactive).
On the same count and under the same terms, the same measure for `CC1CCCCN1CCCOC(=O)c1ccc(OC2CCCCC2)cc1` (configuration not stated): 12% (inactive).
The same measure, in the same setting: as for `CC1(C)O[C@@H]2C[C@H]3[C@@H]4C[C@H](F)C5=CC(=O)C=C[C@]5(C)[C@@]4(F)[C@@H](O)C[C@]3(C)[C@]2(C(=O)CO)O1`, the figure is 59.1% (inactive); as for `CCC(CN)=C(c1ccccc1)c1ccccc1`, -20.1% (inactive).
For the compound `CC(NCCC(c1ccccc1)c1ccccc1)c1ccccc1` (configuration not stated), the “activity change, negative = inhibition” value is 211% (inactive).
The same measure, in the same setting: as for `CCCCCOc1ccccc1/C(=C\SC)n1ccnc1`, the figure is 60.1% (inactive).
The same measure, in the same setting: the same measure for `Nc1ncnc2c1ncn2Cc1c(F)cccc1Cl`: -16.1% (inactive).
On the same count and under the same terms, as for `CCC(=O)O[C@]1(C(=O)COC)[C@@H](C)C[C@H]2[C@@H]3CCC4=CC(=O)C=C[C@]4(C)C3(F)[C@@H](O)C[C@@]21C` (some centres not stated), the figure is 23% (inactive); as for `CO[C@@H]1[C@@H](OC)[C@H](C)[C@@](O)(CC(=O)O)O[C@H]1[C@H](C)[C@H]1O[C@@]2(CC[C@@](C)([C@H]3CC[C@@](C)([C@@H]4O[C@@H]([C@H]5O[C@](C)(O)[C@H](C)C[C@@H]5C)C[C@@H]4OC4C[C@H](OC)[C@@H](OC)[C@H](C)O4)O3)O2)C[C@H](O)[C@H]1C` (some centres not stated), 210% (inactive); as for `CCOC(=O)NNc1ccc(N(CC)CC(C)O)nn1` (configuration not stated), -5.18% (inactive).

Tested on in the next test: not listed separately
Briefly: A High-Content qHTS Against Drug Library for the Identification of Small Molecules that Inhibit DYT1 Early Onset Primary Dystonia-Associated Cell Pathology (AID 1645839; calls by dose curve). The following applies: HEK293 Flp-In EGFP-delE TorsinA, punctate imaging, 48 h; series mostly up to 46.1 µM; % pathology change, negative = correction: at the top concentration. Put shortly:
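Readout: %pathology, the punctate EGFP-TorsinA distribution from imaging, as the primary channel and cell count as the toxicity counterscreen. HEK293 Flp-In cells expressing delE TorsinA were induced with tetracycline and treated with compound for 48 h.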
Turning to `CCCC(=O)O[C@]1(C(=O)CCl)[C@@H](C)C[C@H]2[C@@H]3CCC4=CC(=O)C=C[C@]4(C)[C@@]3(F)C(=O)C[C@@]21C`, the “% pathology change, negative = correction” value was 10.7% (inactive).
Same read-out and setting: the same measure for `CCCCC(=O)OCC(=O)[C@H]1[C@H](C)C[C@H]2[C@@H]3C[C@H](F)C4=CC(=O)C=C[C@]4(C)[C@@]3(F)[C@@H](O)C[C@@]21C`: -0.741% (inactive); for `C=CC[N+]1([C@H]2C[C@H]3[C@@H]4CC[C@H]5C[C@H](OC(C)=O)[C@@H](N6CCCCC6)C[C@]5(C)[C@H]4CC[C@]3(C)[C@H]2OC(=O)CC)CCCCC1`: -3.48% (inactive); for `CCC(=O)O[C@]1(C(=O)COC)[C@@H](C)C[C@H]2[C@@H]3CCC4=CC(=O)C=C[C@]4(C)C3(F)[C@@H](O)C[C@@]21C` (some centres not stated): 0.507% (inactive).

In the next test the target is Cytochrome P450 2D6 (Homo sapiens) (UniProt P10635). Briefly: Cytochrome P450 family 2 subfamily D member 6 (CYP2D6) small molecule antagonists: luciferase biochemical (cell-free) qHTS assay (AID 1645840). For activity change, negative = inhibition: % is set by controls: 0 for no effect and ±100 for the full control effect. Note: nearly all actives have a fitted effect of over 55% in size. Note: potency is the fitted concentration of half-maximal effect. The following applies: P450-Glo CYP2D6 enzyme, luciferin luminescence, 1 h; series mostly up to 57.4 µM; activity change, negative = inhibition: at the top concentration. Put shortly: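 P450-Glo luminescent screen: recombinant CYP2D6 enzyme–proluciferin substrate mix preincubated with compound 10 min at room temperature, then NADPH regeneration added for 1 h at room temperature. Detection reagent added for 20 min; luciferin light read as relative luminescence units.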
Cytochrome P450 2D6 (Homo sapiens), sequence (P10635 whole entry, looked up): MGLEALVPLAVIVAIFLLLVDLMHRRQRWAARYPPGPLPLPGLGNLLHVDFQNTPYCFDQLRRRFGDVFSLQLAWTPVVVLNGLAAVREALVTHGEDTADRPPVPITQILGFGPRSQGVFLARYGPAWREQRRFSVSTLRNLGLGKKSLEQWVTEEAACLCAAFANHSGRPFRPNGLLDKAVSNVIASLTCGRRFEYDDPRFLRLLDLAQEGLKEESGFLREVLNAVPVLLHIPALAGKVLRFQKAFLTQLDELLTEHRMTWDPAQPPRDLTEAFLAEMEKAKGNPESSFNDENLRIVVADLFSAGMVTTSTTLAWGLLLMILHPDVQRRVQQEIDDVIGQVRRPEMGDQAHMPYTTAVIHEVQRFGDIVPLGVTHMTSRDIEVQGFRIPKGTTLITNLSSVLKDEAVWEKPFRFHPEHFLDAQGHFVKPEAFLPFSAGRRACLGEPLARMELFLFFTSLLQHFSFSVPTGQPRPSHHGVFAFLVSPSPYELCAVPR
Regarding `O=C(Nc1ccc(Cl)cc1)Nc1ccc(Cl)c(C(F)(F)F)c1`, the Potency is 13.8 µM (active).
For `NC(=O)NC1N=C([O][Al])NC1=O` (configuration not stated), the Potency is 13.8 µM (active).
Consider `COc1ccccc1OCC1CNC(=O)O1` (configuration not stated), for which the “activity change, negative = inhibition” value was 4.23% (inactive).
Still for that read-out and setting: as for `CNC[C@H](O)[C@@H](O)[C@H](O)[C@H](O)CO`, the figure is 7.98% (inactive); as for `CC(=O)N(CC(O)CO)c1c(I)c(C(=O)NCCO)c(I)c(C(=O)NCC(O)CO)c1I` (configuration not stated), 1.44% (inactive).
Same read-out and setting: as for `NS(=O)(=O)c1cc2c(cc1Cl)CN(C1CCCCC1)C2=O`, the figure is 9.1% (inactive).
For `c1ccc(C(O[C@H]2CCCN(CCc3ccc4c(c3)OCO4)C2)c2ccccc2)cc1`, the Potency is 0.0123 µM (active).
On to `O=C(Nc1ccc(Cl)cc1)Nc1ccc(Cl)c(Cl)c1`, for which the “activity change, negative = inhibition” value is -0.734% (inactive).
The same measure, in the same setting: as for `C[C@H]1NCc2cc(-c3ccc4c(=O)c(C(=O)O)cn(C5CC5)c4c3OC(F)F)ccc21`, the figure is 15.6% [at 23.9 µM] (inactive); as for `CN=C(N)NC(=O)Nc1c(C)cccc1C`, 3.19% (inactive); as for `CN(C(=O)C(Cl)Cl)c1ccc(OC(=O)c2ccco2)cc1`, -18.7% (inactive).
For the compound `CN1CC[C@H](c2c(O)cc(O)c3c(=O)cc(-c4ccccc4Cl)oc23)[C@H](O)C1`, the Potency is 12.3 µM (active).
Regarding `Cc1cc(=O)oc2cc(O[C@@H]3SC[C@@H](O)[C@H](O)[C@H]3O)ccc12`, the “activity change, negative = inhibition” value is -0.665% (inactive).
On the same count and under the same terms, as for `CCCCCN(CCCOC)C(=O)C(CCC(=O)O)NC(=O)c1ccc(Cl)c(Cl)c1` (configuration not stated), the figure is 4.35% (inactive).
With `COc1ccc(-n2nc(CCC(=O)N(C)O)cc2-c2ccc(Cl)cc2)cc1`, the Potency is 4.9 µM (active).
The same measure, in the same setting: as for `CCCCCCCCCCCC[N+](C)(C)Cc1ccccc1`, the figure is 0.195 µM (active).
Turning to `O=c1[nH]sc2cc(Cl)ccc12`, the “activity change, negative = inhibition” value was 0.408% (inactive).
The same measure, in the same setting: the same measure for `CCCCCCCCCCCCCCCCCCN(C)C`: 1.87% (inactive).
Turning to `COC(=O)C1=C(C)NC(COC(N)=O)=C(C(=O)OC(C)C)C1c1cccc(Cl)c1Cl` (configuration not stated), the Potency was 19.5 µM (active).
As for `CC(C)=CCNc1ncnc2c1ncn2[C@@H]1O[C@H](CO)[C@@H](O)[C@H]1O`, the “activity change, negative = inhibition” value was -0.619% (inactive).
For `CCCCNc1ccc(C(=O)OCCN(CC)CC)cc1`, the Potency was 3.47 µM (active).
Regarding `CC(=O)Nc1ccc(S(=O)(=O)Nc2cc(C)on2)cc1`, the “activity change, negative = inhibition” value is -2.01% (inactive).
On the same count and under the same terms, the same measure for `Cc1cc(O)c2c(O)c3c(O)cccc3cc2c1`: 0% (inactive).
As for `Cc1nc(N)nc(N)c1-c1ccc(Cl)c(Cl)c1`, the Potency is 0.871 µM (active).
The same measure, in the same setting: as for `O=C(Nc1ccc(S(=O)(=O)N2CCOCC2)cc1)c1cc(Cl)ccc1NS(=O)(=O)c1ccc(Cl)s1`, the figure is 15.5 µM (active); as for `CC1CCCCN1CCCOC(=O)c1ccc(OC2CCCCC2)cc1` (configuration not stated), 11 µM (active).
For `CC1(C)O[C@@H]2C[C@H]3[C@@H]4C[C@H](F)C5=CC(=O)C=C[C@]5(C)[C@@]4(F)[C@@H](O)C[C@]3(C)[C@]2(C(=O)CO)O1`, the “activity change, negative = inhibition” value is -14% (inactive).
On to `CCC(CN)=C(c1ccccc1)c1ccccc1`, for which the Potency is 3.63 µM (active).
On the same count and under the same terms, as for `CC(NCCC(c1ccccc1)c1ccccc1)c1ccccc1` (configuration not stated), the figure is 0.0871 µM (active).
The same measure, in the same setting: as for `CCCCCOc1ccccc1/C(=C\SC)n1ccnc1`, the figure is 0.977 µM (active).
With `Nc1ncnc2c1ncn2Cc1c(F)cccc1Cl`, the “activity change, negative = inhibition” value is 20.8% (inactive).
Take `CO[C@@H]1[C@@H](OC)[C@H](C)[C@@](O)(CC(=O)O)O[C@H]1[C@H](C)[C@H]1O[C@@]2(CC[C@@](C)([C@H]3CC[C@@](C)([C@@H]4O[C@@H]([C@H]5O[C@](C)(O)[C@H](C)C[C@@H]5C)C[C@@H]4OC4C[C@H](OC)[C@@H](OC)[C@H](C)O4)O3)O2)C[C@H](O)[C@H]1C` (some centres not stated): the “activity change, negative = inhibition” value is -0.3% (inactive).
The same measure, in the same setting: as for `CCOC(=O)NNc1ccc(N(CC)CC(C)O)nn1` (configuration not stated), the figure is -16.9% (inactive).
